Source: PubChem BioAssay (NCATS)
Inconclusive results are not listed. A call without a number means that no potency is given here. Active and inactive are the calls of the source. Calls come from the whole dose curve; as a rule, active = well fitted cell-killing curve with a large enough effect; inconclusive = small, poorly fitted or top-dose-only effect; inactive = flat fitted curve, though single readings scatter.

assay: qHTS of pediatric cancer cell lines to identify multiple opportunities for drug repurposing: Primary screen for BT-37 cells (AID 1347094); conditions: BT-37 viability, CellTiter-Glo luminescence, 48 h; series mostly up to 57.3 µM
How it was run: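 Primary screen of approved and investigational compounds on cells in growth media at 37 degrees C, 5% CO2. MIPE set at 11-point and NPC set at 8-point dilutions; viability scored by ATP-based luminescence at 48 hours.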
Potency is the fitted concentration of half-maximal effect.

Row | SMILES | Potency
1 | C=Cc1c(C)c2cc3nc(cc4[nH]c(cc5nc(cc1[nH]2)C(C)=C5CCC(=O)O)c(CCC(=O)OC)c4C)[C@@]1(C)C3=CC=C(C(=O)OC)[C@H]1C(=O)OC | 0.0769 µM (active)
2 | CCCCC(=O)O[C@]1(C(=O)CO)[C@@H](C)C[C@H]2[C@@H]3CCC4=CC(=O)C=C[C@]4(C)[C@@]3(F)[C@@H](O)C[C@@]21C | inactive
3 | CC(=O)C1=C(O)C=C2Oc3c(C(C)=O)c(O)c(C)c(O)c3C2(C)C1=O (centres undefined) | 1.37 µM (active)
4 | C=CC(=O)N1CCc2ccc(-n3c(=O)ccc4cnc5ccc(-c6cnn(C)c6)cc5c43)cc21 | 6.11 µM (active)
5 | CCNC(=O)Nc1ccc(-c2nc3c(c(N4CCOC[C@H]4C)n2)CCN(C2COC2)C3)cc1 | 1.72 µM (active)
6 | CC1(C)O[C@@H]2C[C@H]3[C@@H]4CCC5=CC(=O)C=C[C@]5(C)[C@@H]4[C@@H](O)C[C@]3(C)[C@]2(C(=O)CO)O1 | inactive
7 | O=C(Nc1ccc(Oc2ccnc3[nH]ccc23)c(F)c1)c1cccn(-c2ccc(F)cc2)c1=O | inactive
8 | C[C@@H]1[C@H](C)CC[C@]2(C(=O)O)CC[C@]3(C)C(=CC[C@@H]4[C@@]5(C)C[C@@H](O)[C@H](O)[C@@](C)(CO)[C@H]5CC[C@]43C)[C@@H]12 | inactive
9 | CCCCCCCCCCCCc1ccc(S(=O)(=O)Nc2nncs2)cc1 | inactive
